This is a sample that favours compounds with a hit; in the whole collection about 18% have one here.
DT40 TDP1 CPT = qHTS for Inhibitors of human tyrosyl-DNA phosphodiesterase 1 (TDP1): qHTS in cells in presence of CPT. chicken DT40 Tdp1-/-;hTDP1 cells + 20 nM CPT, ATP luminescence, 48 h. 420,000 tested, 12% active. Potency, µM (top dose mostly 46.2 µM), actives largely listed as inhibitors; further: nearly all actives have a fitted effect of over 55% in size
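Cell growth measured by CellTiter-Glo luminescence after a minimum 48 h, 37 C compound exposure with 20 nM CPT in Tdp1-knockout DT40 cells stably expressing hTDP1, seeded 400/well; qHTS titration format.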
TDP1 cell noCPT = qHTS for Inhibitors of human tyrosyl-DNA phosphodiesterase 1 (TDP1): qHTS in cells in absence of CPT; DT40 Tdp1-/- hTDP1 cells, no CPT, ATP luminescence, 48 h; Potency, µM (titrated, usually from 46.2 µM), most hits filed as inhibitors; 420,000 tested, 15% active; AID 686978, 2013; further: nearly all actives have a fitted effect of over 55% in size
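Camptothecin absent (DMSO only). Human TDP1-complemented DT40 knockout cells, 400 cells/well, 37 °C for minimum 48 hr; ATP measured via CellTiter-Glo, 30 min dark incubation, luminescence.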
CtBP-E1A inh = qHTS Assay for Inhibitors of the CtBP/E1A Interaction; CtBP / adenovirus E1A interaction (AlphaScreen); AlphaScreen GST-E1A/His-CtBP binding, 1536-well; stronger effect = lower value; activity change, % (no concentration beside the values); 340,000 tested, 0.49% active; in the data active means activity change below about -65%; inconclusive means mostly about -30% to -63%
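Homogeneous bead-based format: GST-tagged E1A captured on glutathione donor beads, His-tagged CtBP on nickel acceptor beads; compounds precede bead addition by 2 h at 37 °C.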
IL1B secr inh = qHTS for Inhibitors of Inflammasome Signaling: IL-1-beta AlphaLISA Primary Screen | THP-1 LPS/ATP IL-1B secretion, AlphaLISA, 16 h; stronger effect = lower value | activity change, % at 57.5 µM | 360,000 tested, 4.7% active | AID 743279, 2014; in the data active means activity change below about -50%; inconclusive means mostly about -30% to -49%
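Secreted IL-1B measured by AlphaLISA bead assay after 16 h compound exposure of THP-1 cells; compounds (final up to 57.5 uM) added 1 h before LPS (250 ng/mL) and ATP (1.25 mM) stimulation; lower signal means less secretion.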
TDP1 inh = qHTS Assay for Inhibitors of Tyrosyl-DNA Phosphodiesterase (TDP1) | recombinant TDP1, AlphaScreen DNA substrate cleavage | Potency, µM (highest dose often 130 µM), most hits filed as inhibitors | 350,000 tested, 0.28% active; further: nearly all actives have a fitted effect of over 40% in size
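Signal: AlphaScreen proximity between streptavidin donor and anti-FITC acceptor beads on intact substrate. Reaction: Tdp1 1 nM, substrate 15 nM final, 5 min RT after 15 min compound preincubation.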
Six1-Eya2 inh = qHTS Assay for Inhibitors of the Six1/Eya2 Interaction | Homeobox protein SIX1 (Homo sapiens) + Protein phosphatase EYA2 (Homo sapiens), … | AlphaScreen GST-Six1/His-Eya2 binding, biochemical; stronger effect = lower value | activity change, % (no concentration beside the values) | 360,000 tested, 0.56% active | AID 651725, 2012; in the data active means activity change below about -65%; inconclusive means mostly about -30% to -63%
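GST-Six1 + His-Eya2 (5X stock: 250/500 nM); Tris pH 8.0, 300 mM NaCl, 0.05% BSA, 0.02% Tween 20; GSH donor/Ni acceptor beads; 1 h 37 °C dark; AlphaScreen readout.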
Hits are given with their value; - = inactive; ? = inconclusive; . = no result shown; [ ] = another dose, or the depositor's remark. Unless noted, the call rests on the fitted dose curve; in most records, active means well fitted curve in the direction sought with a large enough effect; inconclusive means small, poorly fitted or top-dose-only effect, or another doubt; inactive means no such curve, though single readings can be large; an effect the other way counts as inactive or inconclusive.

SMILES	DT40 TDP1 CPT	TDP1 cell noCPT	CtBP-E1A inh	IL1B secr inh	TDP1 inh	Six1-Eya2 inh
COc1ccc(S(=O)(=O)N2CCN(C)CC2c2ccccc2)cc1OC (configuration not stated)	-	-	-	-	-	-
Fc1cccc(CNc2ncnc3cc(Cl)ccc23)c1F	16µM	10µM	.	-	.	-
Cc1nnc(SCC(=O)N2CCOCC2)s1	-	-	-	-	-	-
COc1cc2nc3n(c(=O)c2cc1OC)-c1cc2ccccc2cc1C(=O)NC3Cc1ccccc1 (configuration not stated)	?	16µM	-	-	.	-
Cc1ccc(-c2nnc(N3CCOCC3)c3ccccc23)cc1S(=O)(=O)NCC1CCCO1 (configuration not stated)	?	26µM	-	?	-	?
COc1cc(Cl)c(C)cc1NC(=O)Cc1cccs1	-	-	-	-	.	-
CCN1CCN(Cc2c(O)ccc3c(=O)c(Oc4ccccc4Cl)c(C(F)(F)F)oc23)CC1	?	21µM	.	.	-	.
O=C1NC(c2ccc(Cl)cc2)Nc2ccccc21 (configuration not stated)	-	-	-	-	-	-
Cc1c(Cl)cccc1NC(=O)CSc1nc2c(c(=O)[nH]1)CCCC2	.	.	.	.	-	.
O=C(c1ccc2oc(CCc3ccccc3)nc2c1)N1CCC(O)CC1	-	-	-	-	-	-
CCOc1ccc(Oc2ccc(S(=O)(=O)N3CCOCC3)cc2NC(=O)C2=COCCO2)cc1	?	23µM	-	-	.	-
CCCCCCCCCCCC[n+]1ccc2ccccc2c1	0.53µM	0.34µM	.	.	.	.
O=C(c1cc2cc(Cl)ccc2[nH]1)N1CCc2ccccc2C1	?	-	.	-	-	-
CCc1nnc(NC(=O)C(=O)NCCOC(=O)c2ccccc2Cl)s1	?	-	-	-	-	-
O=C(Nc1ccc(Nc2ccncc2)cc1)c1ccc([N+](=O)[O-])cc1	21µM	15µM	.	-98	-	-
COC(=O)c1[nH]c2ccc(F)cc2c1NC(=O)CCN1CCN(C(=O)c2ccco2)CC1	.	.	.	.	-	.
COc1ccc2nc(-c3ccc(N)cc3)[nH]c2c1	?	?	-	?	-	-
COC(=O)c1sccc1S(=O)(=O)N(CC(=O)NCc1ccccc1)c1ccccc1	-	?	.	.	-	.
CC1CC[C@@]2(OC1)OC1CC3C4CC[C@@H]5CC(O)CC[C@@]5(C)C4CC[C@]3(C)C1C2C (some centres not stated)	-	-	.	.	-	.
COCCCNC(=S)N/N=C/c1ccc2c(c1)OCO2	-	-	.	-	-	-
CC(=O)Nc1ccc2c(c1)CCc1ccccc1-2	-	-	-	-	.	-
Cc1c(C(=O)N2CCOCC2)oc2c1-c1nn(CC(=O)NCc3cccc(Cl)c3)cc1CC2	?	16µM	.	.	-	.
COCCCNC(=O)CCc1c(C)nc2c(c(C)nn2-c2ccc(C)cc2)c1C	?	-	-	-	.	-
COc1cc(NC(=O)C2CCCCC2)c(OC)cc1NC(=O)c1ccco1	-	?	-	-	-	-
O=C(c1ccccc1OC(F)F)N1CCN(S(=O)(=O)c2ccc3c(c2)OCCCO3)CC1	-	-	-	-	-	-
SMILES	DT40 TDP1 CPT	TDP1 cell noCPT	CtBP-E1A inh	IL1B secr inh	TDP1 inh	Six1-Eya2 inh
Cc1cc(C=Nc2ccc(/C=C/c3ccnc4ccccc34)cc2)ccc1N(C)C	15.8µM	17.8µM	.	.	.	.
CCOC(=O)c1ccc2c(c1)N(Cc1ccccc1C)C(=O)c1ccccc1S2=O (configuration not stated)	14µM	?	-	-	-	-
O=C(/C=C/c1ccc(N2CCCCC2)c([N+](=O)[O-])c1)c1ccc(O)cc1	?	18µM	-	-95	-	-
O=C1OCCN1C(=O)[C@H]1[C@H](c2ccc(Cl)cc2)C(c2ccc(F)cc2)=NN1c1ccccc1	-	?	-	-	-	-
CN(C(=O)c1cccc(NC(=O)c2ccccc2)c1)C1CCCCC1	?	-	-	-	-	-
COc1ccc(OC)c(CC(=O)NC(c2ccccc2)c2ccccc2)c1	-	-	-	-	-[0.0935 µM]	-
Cc1cccc(N2CCN(C(=O)c3cccc(N4C(=O)C5C6C=CC(C6)C5C4=O)c3)CC2C)c1 (configuration not stated)	13µM	21µM	-	-	-	-
CCOC(=O)c1c(C)[nH]c(C(=O)NCCc2ccc(OC)c(OC)c2)c1C	?	15µM	-	-	-	-
CCN(CC)CC#CC(C)OCOCC#CCOC (configuration not stated)	-	-	-	-	-	-
